# From PubChem BioAssay
# The sample as a whole holds a higher share of hits than the screen did.
# Pf Dd2 growth: Plasmodium falciparum Dd2 growth inhibition; actives 4.3% (n = 120,000); P. falciparum Dd2 growth, SYBR Green, 72 h; AID 1347417; Potency, µM (highest dose often 28.9 µM), for the others: at the top dose activity, negative = inhibition, actives largely listed as inhibitors; active = well fitted inhibition curve with a large enough effect;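 also: plate controls were DMSO vehicle for no effect and reference drug for full effect; nearly all actives have a fitted effect of over 65% in size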
#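 Readout: SYBR Green fluorescence, 485 nm excitation, 535 nm emission, after ~16 h lysis at 37C. Before that, Dd2-infected red cells (2.5% hematocrit) grew 72 h with compound, 29 uM top final concentration.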
# Starred values were filed as active, the others as inactive; i = inactive; [ ] = remark or other dose. Potency is read from the fitted curve at half-maximal effect.
SMILES,Pf Dd2 growth
COc1ccc(C2Cn3nnc(C(=O)N4CCC(C(=O)NCc5cccc(C)c5)CC4)c3CO2)cc1 (stereo not drawn),-17%
COc1ccc(NC(=O)c2c(C)oc3ccc(O)c(CN4CCCCCC4)c23)cc1Cl,0.35µM*
Cc1ccccc1Nc1nn2c(=O)c3ccc(C(=O)NCC(C)c4ccccc4)cc3nc2s1 (stereo not drawn),13µM*
Cc1cnc(-c2ccccc2)n1CCNC(=O)C1COc2ccccc2O1 (stereo not drawn),-1%
O=[N+]([O-])c1cccc(-c2noc([C@@H]3Cc4nc[nH]c4CN3Cc3ccc(F)cc3)n2)c1,10µM*
COc1ccc(-c2cc(N3CCCC(NC(=O)c4cccc(Br)c4)C3)n[nH]2)cc1 (stereo not drawn),10µM*
CC(C)N1CC2(C1)C(=O)N(C)C(=O)[C@@H]1C[C@@H](O)CN12,i
Cc1ccccc1-c1nc2cnccn2c1NCCC(=O)N1CCC(C)CC1,i
CN(CCNC(=O)c1cn2ccnc(-c3ccccc3)c2n1)C1CCCCC1,i
CCOc1ccc(S(=O)(=O)N2CCCN(C(=O)C3CC3)c3ccccc32)cc1,i
CCOC(=O)c1cnc2c(ccc3ccccc32)c1Nc1ccccc1O,11µM*
COCCCNC(=O)[C@@H]1Cc2cn(Cc3cc(C)on3)c3cccc(c23)[C@H](CC(C)C)N1,i
COc1ccc(CN2CCn3c(nn(-c4ccc(F)cc4F)c3=O)C2)cc1,-1%
CC(C)N(C)Cc1nnnn1CC(=O)NCc1nc(-c2ccccc2)cs1,i
COC(=O)c1ccc(OCC2c3cc(OC)c(OC)cc3CCN2C(=O)c2ccc(OC)cc2)cc1 (stereo not drawn),7.1µM*
COc1ccc(C2C(C(=O)Nc3ccccc3)=C(C)Nc3c(C(=O)Nc4ccccc4)cnn32)cc1 (stereo not drawn),3.5µM*
CS(=O)(=O)N(Cc1cccnc1)C1CN(C(=O)CC2CCCCC2)C1,-10%
COc1ccc(C(=O)NCc2nnc3ccc(-c4ccc(C)c(C)c4)nn23)cc1F,-16%
CC(C)(C)OC(=O)N1CCC(c2c(C(=O)NCCc3ccccc3)cnn2-c2ccc(F)cc2F)CC1,5.6µM*
CN1C[C@@H](NC(=O)NC2CCCCC2)C[C@H]1c1nc(-c2cnccn2)no1,-4%[44.1 µM]
CN(CC1CCCN(CCc2cccc(C(F)(F)F)c2)C1)C(=O)c1ccc2[nH]ccc2c1 (stereo not drawn),10µM*
Cn1ncc(N2CCCC(C(=O)O)C2)cc1=O (stereo not drawn),28%
COc1ccccc1OCCn1c(NC(=O)c2ccccc2Cl)nc2ccccc21,-9%
Cn1nnnc1C1CCCN(C(=O)Cc2ccccc2)C1 (stereo not drawn),-19%
COCCCNC(=O)c1cn2ccnc(-c3ccc(OC)cc3)c2n1,-10%
SMILES,Pf Dd2 growth
COc1cccc(-c2nn(C)c3sc(C(=O)NCc4cc(OC)ccc4OC)cc23)c1,-16%
COC(=O)CN1C(=O)[C@@H]2C[C@@H](O)CN2C2(CN(C3CCN(C)CC3)C2)C1=O,21%[44.1 µM]
CC(=O)N1CCCC(Cc2ncc(C)n2C(C)C)C1 (stereo not drawn),-25%
Cc1noc(-c2nc(-c3ccc(Cl)c(F)c3)no2)n1,i
CC(=O)NCCC(=O)N1CCCC1C(=O)Nc1cccc(-n2cccn2)c1 (stereo not drawn),-9%
Cc1ccc2nc(-c3c[nH]c4ccccc34)c(Nc3ccccc3C)n2c1,-24%
Cc1cc(=O)n(CC(=O)Nc2cccc(Cl)c2C)c(N2CCOCC2)n1,1%
COCCN1CC(C(=O)N(C)Cc2cc(Cl)ccc2OC)CCC1=O (stereo not drawn),-21%
COCCN1CC(CO)C2(CCN(C3CCSCC3)CC2)C1 (stereo not drawn),14%
COCCOc1ccc(-c2noc([C@@H]3CCCN3Cc3c[nH]c4ccccc34)n2)cn1,i
O=c1[nH]ccn1C1CCN(Cc2ccccc2)CC1,16%[44.1 µM]
CCOC(=O)N1CCC(NC(=O)c2cnn(-c3ccc(C)cc3)c2C2CCN(C(=O)OC(C)(C)C)CC2)CC1,11µM*
COc1cccc(CC(=O)N2C[C@@H](Oc3ccccc3)C[C@H]2C(=O)N2CCOCC2)c1,-7%
COc1cccc(NC(=O)c2sc3nc(C)c(C(=O)Nc4ccc(C)cc4C)c(-c4ccco4)c3c2N)c1,3.2µM*
Nc1nccc(N2CCN(Cc3ccccc3F)C(CCO)C2)n1 (stereo not drawn),-11%
O=C(Cc1cccnc1)N1CCC(Oc2ccccc2-c2nc(C3CC3)no2)C1 (stereo not drawn),-4%
CC(C)NC(=O)N[C@H]1C[C@@H](c2nc(-c3ccncc3)no2)N(C)C1,-18%[44.1 µM]
O=C1N[C@@H]2CCN(C(=O)c3ccc(C(F)(F)F)cc3)[C@@H]2C(=O)N1c1ccc(Oc2ccccc2)cc1,-23%
COC(=O)c1ccc2c(c1)N(CC(=O)Nc1ccc(OC)c(Cl)c1)C(=O)c1ccccc1S2,i
CC1CN(C(=O)N2CCC(C(=O)NCCC3=CCCCC3)CC2)c2cc(Cl)ccc2O1 (stereo not drawn),212%[5.79 µM]
CN1CCN(c2ccc3ncc(Nc4ccc(OC(F)(F)F)cc4)n3n2)CC1,3.5µM*
Cn1ncc(CN2CC[C@@H](c3ccc4c(c3)OCO4)[C@H](O)C2)c1C1CC1,-23%
CC(C)CCNC(=O)c1nn(C)c2c1CSc1ccccc1-2,-20%
